# Bioassay records as filed in PubChem BioAssay.
# HepG2 tox: qHTS for Inhibitors of TGF-b: Cytotox Counterscreen; HepG2 CAGA-GFP viability, ATP luminescence, 18 h; 0.76% of 410,000 active; AID 588856, 2011; Potency, µM (top dose mostly 46.1 µM), usual class: cytotoxic
#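 HepG2 CAGA-GFP cells (1000/well, DMEM with 1% FBS) received compound, then TGF-beta at 500 pg/mL final, and were incubated 18 hours at 37 degrees C. Viability was read by CellTiter-Glo luminescence. Media-only wells were set as complete cell-killing and DMSO as no toxicity.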
# RORgamma inh: qHTS for inhibitors of ROR gamma transcriptional activity | Nuclear receptor ROR-gamma (Mus musculus), P51450 | Drosophila S2 Gal4-RORgamma UAS-luciferase reporter, 20 h | Potency, µM (doses to about 53.6 µM), hits mostly inhibitors | 5.4% of 310,000 active | AID 2551, 2010; note: nearly all actives have a fitted effect of over 60% in size
# Target sequence (P51450 whole entry, looked up, the tested form may be a part): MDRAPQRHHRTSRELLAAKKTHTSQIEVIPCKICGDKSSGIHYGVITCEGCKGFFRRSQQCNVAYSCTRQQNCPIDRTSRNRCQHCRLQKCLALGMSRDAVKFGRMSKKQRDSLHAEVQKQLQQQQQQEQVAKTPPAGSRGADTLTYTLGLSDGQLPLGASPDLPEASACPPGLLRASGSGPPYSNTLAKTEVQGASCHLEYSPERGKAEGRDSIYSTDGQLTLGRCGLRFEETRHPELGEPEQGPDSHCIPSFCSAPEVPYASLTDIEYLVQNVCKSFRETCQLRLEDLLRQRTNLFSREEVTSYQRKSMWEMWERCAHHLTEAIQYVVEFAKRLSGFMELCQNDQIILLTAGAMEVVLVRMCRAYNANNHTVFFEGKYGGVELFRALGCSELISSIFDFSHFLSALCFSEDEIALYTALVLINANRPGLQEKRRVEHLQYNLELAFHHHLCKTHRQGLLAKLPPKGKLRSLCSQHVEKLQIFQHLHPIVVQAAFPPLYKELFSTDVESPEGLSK
#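 Read-out: Photinus luciferase luminescence; inhibitors lower reporter signal. Insect Schneider cells with Gal4-ROR gamma fusion under metallothionein promoter, UAS reporter; 700 uM final copper sulfate induction, 20 hr, ambient temperature.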
# ATXN2 expr inh: Primary qHTS for Inhibitors of ATXN expression; AID 1745845, 2022; 0.72% of 360,000 active; HEK-293 ATXN2-luciferase reporter, luminescence, 24 h; Potency, µM (highest dose often 57 µM), usual class: inhibitors; note: nearly all actives have a fitted effect of over 55% in size
#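 qHTS (up to 57 uM final) was run with 24 h compound exposure of reporter cells at 37 °C. Each well was multiplexed: SteadyGlo luminescence measured ATXN2-luciferase expression after a fluorogenic Gly-Phe-AFC viability readout (25 uM final).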
# Gal4-VP16 FLuc: VP16 counterscreen qHTS for inhibitors of ROR gamma transcriptional activity | Potency, µM (doses to about 53.6 µM), usual class: inhibitors | AID 2546, 2010 | Drosophila S2 Gal4-VP16 UAS-luciferase, luminescence, 20 h | 3.5% of 310,000 active;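 note: Gal4-VP16 expression switched on by copper sulfate through the metallothionein promoter; nearly all actives have a fitted effect of over 50% in size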
# S2 tox: Viability Counterscreen for Primary qHTS for Inhibitors of ATXN expression | S2 cells (HEK-293 line with an ATXN2-luciferase reporter) viability, CellTiter-Fluor protease fluorescence, 24 h | Potency, µM (top dose mostly 56.7 µM), usual class: cytotoxic | 0.49% of 400,000 active | AID 651635, 2014; note: nearly all actives have a fitted effect of over 40% in size
# TGFb SMAD3 inh: qHTS for Inhibitors of TGF-b | Potency, µM (doses to about 46.1 µM), most hits filed as inhibitors | 1.2% of 410,000 active | AID 588855, 2011 | HepG2 CAGA-GFP TGF-b/SMAD3 reporter, GFP fluorescence, 18 h; TGF-beta stimulated, 500 pg/mL final; note: nearly all actives have a fitted effect of over 65% in size
#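 HEPG2 CAGA-GFP, 1000 cells/well; 2 h settle, 37 C; cpd via pin tool; TGF-b 500 pg/mL final; 18 h, 37 C; GFP imaging ex488/em500-530; %Activity normalised to -TGF-b and +DMSO controls; CRC fit, curve class.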
# Numbers stand for hits; i = inactive; ? = inconclusive; nt = no result given; ! = not active in a repeat; [ ] = remark or other dose. Only some compounds are listed: those with a hit (about 6.3% of all), similar ones and a draw of the others. Calls come from the whole dose curve; as a rule, active = well fitted curve in the direction sought with a large enough effect; inconclusive = small, poorly fitted or top-dose-only effect, or another doubt; inactive = no such curve, though single readings can be large; an effect the other way counts as inactive or inconclusive.
SMILES,HepG2 tox,RORgamma inh,ATXN2 expr inh,Gal4-VP16 FLuc,S2 tox,TGFb SMAD3 inh
COc1cc(OC)cc(-c2nnc3n2N=C(c2ccc(OC)cc2OC)CS3)c1,nt,?,nt,i,nt,nt
CCc1ccc(NC(=O)CC2C(=O)N(c3cccc(OC)c3)C(=O)N2Cc2ccco2)cc1 (configuration not stated),i,nt,nt,nt,nt,i
Cc1cccc(NC(=S)N2CCC(c3nc4ccccc4o3)CC2)c1,i,7.1µM,i,i[10 µM],i,?
COc1ccccc1/C=C1\S/C(=N/NC(=O)c2cccc(Br)c2)NC1=O,i,0.32µM,i,0.56µM,i,i
Cc1cccc(C(=O)NC(=S)Nc2ccc(N3CCOCC3)cc2)c1,i,4µM,i,7.1µM,i,i
CC(=O)Nc1ccc(/C=C/c2ccccn2)cc1,i,nt,nt,nt,nt,i
CCOC(=O)c1cc(C)n(CC2CCC(C(=O)Nc3ccccc3OC)CC2)c1C (configuration not stated),i,nt,nt,nt,nt,11µM
CCOC(=O)c1c(-c2ccc(C)o2)csc1N,i,i,i,i,i,i
O=C(Nc1ccc2nsnc2c1)N1CCCCCC1,i,?,i,i,i,i
N/C(Cc1ccc(Cl)cc1)=N\OC(=O)c1ccccc1,i,i,i,i,i,i
Cc1ccc(/C=N/NC(=O)c2cccs2)s1,i,11.2µM,nt,11.2µM,i,i
Nc1ccc(C=O)cc1,i,nt,nt,nt,nt,?
CC(=O)Nc1ccccc1NS(=O)(=O)c1ccccc1NO,i,nt,nt,nt,nt,?
O=C(Nc1ncc(Cc2cccc(Cl)c2)s1)C1=NCCN1,i,2.5µM,i,5µM,i,?
COc1ccccc1Nc1c2c(nc3ccc(NC(=O)c4ccc(OC)c(OC)c4)cc13)CCCC2,22µM,nt,?,nt,25µM,?
CC1=NN(C(=O)CSCc2ccccc2)C(O)(c2ccccc2)C1 (configuration not stated),i,?,?,13µM,i,i
CCOc1ccc(-c2c(C(=O)N/N=C(\C)c3ccco3)nnn2-c2nonc2N)cc1,i,i,i,i,i,i
[O-][n+]1c2ccccc2cc2ccccc21,i,nt,?,nt,i,11µM
FC(F)(F)c1cccc(/C=N/NC(=S)NC2CCCCC2)c1,i,0.56µM,?,6.3µM,i,i
Cc1ccc(NC(=S)N/N=C/c2c(C)[nH]c3ccccc23)cc1,i,2µM,i,4µM,i,?
CCOc1ccccc1NC(=O)c1c(NC(=O)CCC(=O)O)sc2c1CCCCC2,i,10µM,i,?,i,i
COc1cc2c(NC3CCN(C)CC3)nc(N3CCCN(C)CC3)nc2cc1OCCCCCCN(C)C,i,nt,nt,nt,nt,?
CC(NC(=O)Cc1cc(F)cc(F)c1)C(=O)NC(C(=O)OC(C)(C)C)c1ccccc1 (configuration not stated),nt,?,nt,i,nt,nt
CCN1CNC(=S)N(c2ccccc2C)C1,i,i,nt,i,nt,i
COCC(=O)N1CCC2(CC1)CN(c1ccc(-c3ccccc3)cc1)C2,nt,?,nt,i,nt,nt
SMILES,HepG2 tox,RORgamma inh,ATXN2 expr inh,Gal4-VP16 FLuc,S2 tox,TGFb SMAD3 inh
CC(C)c1ccc(OCC(=O)NC2CC(C)(C)NC(C)(C)C2)c(Br)c1,11µM,i,i,i,i,?
Cc1cc(C)c2c(CC(=O)Nc3ccc(F)cc3)coc2c1,i,nt,i,nt,i,?
CCC(C)[C@H]1COCCS(=O)(=O)N1Cc1ccccc1F (some centres not stated),i,i,i,i,i,?
CCc1ccc(N2CN(Cc3ccco3)CNC2=S)cc1,i,3.55µM,i,?,?,i
CCOc1ccccc1CNC(=O)CCCN1C(=O)COc2ccc(C)cc21,i,nt,nt,nt,nt,nt
Cc1ccc(N2CC(C(=O)NCCS(=O)(=O)N3CCN(c4ccc(F)cc4)CC3)CC2=O)cc1 (configuration not stated),1µM!,i,i,i,i,i
COc1ccc(COC(=O)C2CCN(S(=O)(=O)c3ccc(OC)c(OC)c3)CC2)cc1,i,nt,nt,nt,i,i
O=[N+]([O-])c1ccc2[nH]c(O)c(N=NC(=S)Nc3cccnc3)c2c1,i,i,i,i,i,i
O=C(N/N=C/c1cc(Br)cs1)c1ccccc1[N+](=O)[O-],i,5.6µM,i,7.9µM,i,i
CN(C)c1ccc(-c2ccnc3c2CC(C)(C(=O)NCC2CCOCC2)O3)cc1 (configuration not stated),i,nt,i,nt,i,i
O=C(N/N=C\c1ccccn1)C1c2ccccc2Oc2ccccc21,i,7.9µM,?,?,i,i
CC(C)C(NC(=O)C(Cc1ccc(O)cc1)NC(=O)C(NC(=O)C(F)(F)F)C(C)C)C(=O)O (configuration not stated),nt,i,nt,i,nt,nt
COc1ccc2c(=O)c(-c3nc(C)cs3)coc2c1,i,1.26µM,i,2.24µM,i,i
COc1cc(=O)n2c(c1C(=O)N(C)Cc1nonc1C)CCN(C(=O)c1cc(C)cc(C)c1)CC2,nt,nt,nt,nt,i,nt
Cc1ccccc1-c1nc(CN(Cc2c(C)nn(C)c2C)C2CC2)c(C)o1,i,5.62µM,i,12.6µM,i,i
CC1(C)CC(C(=O)N2CCOc3ccc(CN4CCC(Oc5cccnc5)CC4)cc3C2)CCO1 (configuration not stated),nt,nt,nt,nt,i,nt
CCS/C(N)=N/N=C/c1cc(C)ccc1O,i,0.71µM,i,2µM,i,i
Cc1onc(-c2ccccc2)c1C(=O)NC(=S)Nc1sc2c(c1C#N)CCC(C)C2 (configuration not stated),i,2.8µM,i,?,i,i
CSc1ncc(Cl)c(C(=O)Nc2nnc(SC/C=C/c3ccccc3)s2)n1,i,i,i,i,i,?
NC(=S)N/N=C/c1cc([N+](=O)[O-])ccc1Cl,i,25.1µM,nt,i,i,i
O=C(c1ccncc1)N1N=C(C2CC2)CC1(O)C(F)(F)F (configuration not stated),i,11µM,i,i,i,i
COC(=O)CCn1nnc(-c2cccs2)n1,i,i[0.365 µM],i,nt,i,i
